# Rows were chosen to be rich in hits. Some 5.1% of all compounds tested hit in one or more screens of this group.
# CRFR2-BP ag: agonists of human CRF-binding protein/CRF-R2 receptor complex; hit rate 0.46% among 350,000; HEK293 CRF-R2/CRF-BP, calcium dye fluorescence (FLIPR); percent of saturating CRF peptide response; activation, % at 13.2 µM;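 active means activation of at least 50%, plus an integration ratio under a set limit after plate pattern correction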;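 further: plate controls were neutral control wells without compound for no effect and CRF at EC100 for full effect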
# CRFBP-R2 block: blocks CRF-induced signaling of the CRF-BP/CRF-R2 complex. HEK293 CRF-R2/CRF-BP, CRF-induced calcium fluorescence. inhibition, % at 11.8 µM. hit rate 0.59% among 350,000;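 active means inhibition of the ligand-induced calcium signal above about 50% at the single tested concentration, limit read from the data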
# GRIN3A LBD mod: modulators (binders) of human NR3A ligand-binding domain | AID 1259313 | Tm shift relative to glycine control, % at 25 µM | NR3A LBD differential scanning fluorimetry, Tm shift; 0% = protein alone, 100% = glycine-bound protein | hit rate 2.5% among 340,000;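 active means melting temperature shift of at least 10% of the positive control shift, at one fixed dose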
# MPTP inh: blocks calcium-induced mitochondrial swelling. isolated mouse mitochondria, Ca2+ swelling absorbance, 30 min. hit rate 1.4% among 360,000. inhibition, % at 10 µM. AID 602449;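 active means inhibition of 50% or more, scaled per plate between neutral and stimulator controls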;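 further: 0% = DMSO wells given calcium and 100% = 1 mM EGTA wells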
# ANO1 block: inhibitors of mouse TMEM16A calcium-activated chloride channel | HEK293 TMEM16A/YFP iodide influx fluorescence, ionomycin | normalized B-score (activity score, 25-100; higher = stronger inhibition) at 10 µM | hit rate 1.2% among 310,000 | AID 588511;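 active means ratio plate-corrected score three or more library SD toward inhibition, starting fluorescence score within five deviations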;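 further: score derived from kinetic fluorescence span divided by baseline fluorescence per well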
# TMEM16A act: mouse TMEM16A channel activation, primary screen. HEK293 TMEM16A/YFP-H148Q/I152L, iodide quench fluorescence; stronger effect = lower value. hit rate 0.3% among 340,000. AID 623877. B-score at 10 µM. Q8BHY3;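 active means fluorescence-ratio B-score plate-corrected deviation score at least 3 library SD below zero, with starting fluorescence score within 5 deviations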;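 further: channel opened by trigger with iodide after compound preincubation; score built on the fluorescence ratio of max minus min over baseline; more negative score means more quench and so TMEM16A activation or potentiation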
# The depositor's hits bear a star; i = inactive; x = not tested or not shown.
SMILES,CRFR2-BP ag,CRFBP-R2 block,GRIN3A LBD mod,MPTP inh,ANO1 block,TMEM16A act
CCOc1ccc(-c2n[nH]c(C)c2Oc2ccc(OC)cc2)c(O)c1,-1.1,4.5,12.3*,5.7,i,i
COc1cc2c(cc1NC(=O)c1ccncc1)oc1ccccc12,-2.3,40.9,22.3*,-1.4,i,i
COc1ccc(OC)c(-c2cc(C(=O)O)c3cc4ccccc4cc3n2)c1,2.9,50.1*,x,-1.2,x,x
CC(=O)c1ccc2c(c1)c(C#N)c1ccccc1[n+]2[O-],101.4*,-60.8,0.5,0.6,x,i
O=C(N/N=C/c1ccc2c(c1)OCO2)C1CC1,-1.2,-1.4,-4.5,-0.3,i,i
c1ccc(-c2cn3c(n2)-c2ccccc2C3)cc1,1.8,-3.1,12.9*,2.0,i,i
Cc1nc2ccc(F)cc2cc1C(=O)NCc1ccco1,0.2,26.5,-0.8,0.2,i,i
COc1ccc(CCN(C(=S)Nc2ccccc2)C2CC(=O)N(c3ccccc3)C2=O)cc1 (stereo not drawn),7.5,-28.8,16.8*,1.3,i,i
Cc1ccc(N2C(=O)CC(N(CCc3ccccc3)C(=S)Nc3ccc(N(C)C)cc3)C2=O)cc1 (stereo not drawn),2.5,-9.4,5.9,0.0,i,i
COc1ccc2nc(NC(=O)c3cccs3)sc2c1,1.0,-17.9,19.3*,0.6,i,i
CC[C@@]1(C(=O)OC)N[C@H](CN(C)C(=O)Nc2ccc(C(F)(F)F)cc2)[C@@H]2C(=O)N(C)C(=O)[C@@H]21,-0.2,-0.3,-1.4,1.2,x,x
Cn1ccnc1SCc1cn2ccccc2n1,6.8,71.7*,-3.3,-1.3,i,i
O=C(CCC(=O)OCC(=O)c1ccc(Br)cc1)NC1CCCCC1,-3.0,2.1,10.2*,2.1,i,i
COc1ccccc1/C=C1\SC(=S)N(CCC(=O)NNC(=O)c2ccccc2O)C1=O,-0.9,-5.1,11.4*,2.7,i,i
CCOc1ccccc1CN1CCNC(=O)C1CC(=O)N(C)Cc1nonc1C (stereo not drawn),-2.5,-2.3,-1.6,-2.1,i,i
CCOC(=O)N1CCN(Cc2nc3c(c(=O)n(C)c(=O)n3C)n2CCC(C)C)CC1,-4.9,129.4*,-2.3,-1.3,i,i
CCc1ccc(S(=O)(=O)N2CCCC(N3CCN(c4ccc(OC)cc4)CC3)C2)cc1 (stereo not drawn),-1.8,9.1,3.8,0.3,i,i
COc1cc(C(=O)Nc2ccc(S(=O)(=O)Nc3cnc4ccccc4n3)cc2)cc(OC)c1OC,-1.6,6.9,-3.0,-1.5,i,i
CC(C)(C)c1ccc(C(=O)NC(=S)Nc2sc3c(c2C#N)CCC3)cc1,0.9,-36.4,9.6,35.1,i,i
O=C(Nc1ccc(Oc2cccnc2)cc1)c1ccc([N+](=O)[O-])cc1,-1.0,23.7,-2.5,1.8,i,i
COc1cc(N=c2ssnc2Cl)c(OC)cc1Cl,2.4,-10.6,19.0*,3.6,i,i
COc1ccc(-c2cc(C(=O)N3CCN(c4ccccc4O)CC3)c3ccccc3n2)cc1OC,0.6,-12.8,-5.7,0.9,i,i
CCCCC(=O)N(c1ccc(C(=O)O)cc1)c1nc(-c2ccc(Cl)cc2)c(CC)s1,2.5,48.7,5.0,2.8,100*,i
O=C(NNC(=O)c1cccs1)c1ccc(Br)o1,0.8,20.3,-1.3,0.7,i,i
Cc1ccc(/C=N/NC(=O)c2nnn(-c3nonc3N)c2CN(C)c2ccccc2)s1,1.2,-0.1,18.1*,-2.4,i,i
COc1ccc(CCNC(=O)CCOc2ccc(C(C)(C)C)cc2)cc1OC,0.2,-0.6,0.8,0.5,i,i
O=C1CCc2cc(S(=O)(=O)N3CCC(C(=O)NC4CCCCCCC4)CC3)ccc2N1,0.1,68.5*,0.1,-0.5,i,i
COc1ccc(-n2nc(C(=O)NCC(=O)Nc3cccc(Cl)c3)c3ccccc3c2=O)cc1OC,4.5,11.1,-1.3,0.0,25*,i
Cc1ccccc1NS(=O)(=O)c1ccc(-c2ccc(=O)[nH]n2)o1,1.9,15.6,14.8*,-0.1,i,i
